# Screen size: about 350,000 compounds; about 31,000 (8.9%) were called active. Where a call stands in place of a potency, no number is given. Not shown: some 15% with an inconclusive outcome. The full list was thinned out, with actives kept by preference. Unmarked numbers belong to inactive results. The call rests on the fitted dose curve; in most records, active means well fitted inhibition curve with a large enough effect; inconclusive means small, poorly fitted or top-dose-only effect; inactive means no such curve, though single readings can be large or run the other way.
# Target: Histone-lysine N-methyltransferase EHMT2 (Homo sapiens) (UniProt Q96KQ7)
# Sequence (Q96KQ7 913-1193 limits assumed): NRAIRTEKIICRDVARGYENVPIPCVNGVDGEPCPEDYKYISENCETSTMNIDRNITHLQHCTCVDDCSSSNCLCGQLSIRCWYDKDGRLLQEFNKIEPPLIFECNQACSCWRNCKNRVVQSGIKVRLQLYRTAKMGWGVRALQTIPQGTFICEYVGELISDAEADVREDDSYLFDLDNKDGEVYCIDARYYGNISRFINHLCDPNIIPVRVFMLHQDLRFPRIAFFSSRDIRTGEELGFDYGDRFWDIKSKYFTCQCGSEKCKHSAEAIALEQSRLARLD
# Assay: qHTS Assay for Inhibitors of Histone Lysine Methyltransferase G9a; further: nearly all actives have a fitted effect of over 75% in size
# Conditions: G9a H3K9 monomethylation, AlphaScreen, 2 h; series mostly up to 59 µM
# Method in brief: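 Signal arises when biotinylated H3K9 peptide, once monomethylated, bridges streptavidin donor and antibody-captured acceptor beads. Enzyme at 20 nM was preincubated 15 min with test compounds; peptide 500 nM and SAM 20 uM then reacted for 2 h.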
# Potency means the concentration at half of the fitted maximal effect.
Structure (SMILES),Potency,"activity, negative = inhibition"
COc1cccc(-n2c(=S)sc3c(=O)n(-c4ccccc4OC)c(SCC4OCCO4)nc32)c1,inactive,
O=C(CCNS(=O)(=O)c1cccs1)N1CCN(c2ccc(F)cc2)CC1,inactive,
CCOc1ccc(C(C)=O)cc1COC(=O)CN1C(=O)NC2(CCCC2)C1=O,56.2 µM (active),
Cc1ccc(NC(=O)c2sc3nc(N)c(C#N)cc3c2N)cc1,7.94 µM (active),
N#CC(C(=O)c1ccc(S(=O)(=O)N2CCCCCC2)cc1)c1nc2ccccc2[nH]1 (configuration not stated),inactive,
CC1CC(C)CN(CCOc2cccc3ccccc23)C1 (configuration not stated),,17.4% [at 2.33 µM]
COC(=O)c1ccc(NC(=S)Nc2cccc(C)n2)cc1,,-9.29% [at 12.7 µM]
O=c1cnnc(Nc2ccccc2)[nH]1,inactive,
Cc1c(NC(=O)Cc2ccccc2)cccc1-c1nc2cccnc2s1,inactive,
Cc1cc(C)c2nc(-c3cccnc3)cc(C(=O)Nc3ccc(S(=O)(=O)Nc4onc(C)c4C)cc3)c2c1,50.1 µM (active),
CN1CCN(c2ccccc2NC(=O)COc2ccc(C3CCCCC3)cc2)CC1,39.8 µM (active),
COc1ccccc1S(=O)(=O)NCc1ccc(C(=O)N(C)Cc2ccc(F)cc2)cc1,,6.01% [at 2.33 µM]
O=C(Nc1cc2ccccc2oc1=O)C1CCCCC1,inactive,
COc1cc(NC(=S)N2CCCC(C)C2)cc(OC)c1OC (configuration not stated),50.1 µM (active),
COCCNC(=O)CCCN1C(=O)c2ccccc2Sc2ncccc21,inactive,
Fc1ccc(COc2ccc(-c3nnco3)cc2)cc1,inactive,
CCc1ccc(OCC(=O)N(Cc2ccccc2)C2CCS(=O)(=O)C2)cc1 (configuration not stated),,21.1% [at 102 µM]
CCN(CC)CCOc1ccc2c(c1)C(=NNC(=O)c1ccccn1)c1cc(OCCN(CC)CC)ccc1-2,22.4 µM (active),
O=C(COC(=O)c1cccs1)NCc1cccs1,inactive,
O=C(c1ccc[nH]c1=S)N1CCN(S(=O)(=O)c2ccc(Br)cc2Cl)CC1,8.91 µM (active),
O=C(c1cncc(Br)c1)N1CCN(c2ccc([N+](=O)[O-])cc2)CC1,inactive,
O=C(Nc1ccc(O)c(-c2nc3ccccc3o2)c1)c1ccc(-c2cccc(Cl)c2)o1,inactive,
CC1CC(C)CN(C/C=C/c2ccccc2[N+](=O)[O-])C1 (configuration not stated),50.1 µM (active),
Cc1ccc(-c2nnc(Nc3cccc(Br)c3)c3ccccc23)cc1S(=O)(=O)NCC1CCCO1 (configuration not stated),inactive,
C[n+]1ccccc1C1CCCC/C1=N\Nc1ccc([N+](=O)[O-])cc1[N+](=O)[O-] (configuration not stated),2 µM (active),

Structure (SMILES),Potency,"activity, negative = inhibition"
Cc1ccc(C(=O)NNC(=O)c2ccncc2)cc1S(=O)(=O)N1CCCCC1,inactive,
CCc1nnc(NC(=O)/C=C/c2ccc(C)o2)s1,inactive,
O=C(CSc1nccn1Cc1ccc(F)cc1)NCc1ccccc1,inactive,
CC(=O)Nc1ccc(NC(=O)CSc2nnc3c4cc(Br)ccc4n(C)c3n2)cc1,inactive,
CCS(=O)(=O)Nc1ccc(C2=NN(S(=O)(=O)c3ccc(F)cc3)C(c3ccco3)C2)cc1 (configuration not stated),79.4 µM (active),
Cc1ccc(O)c(NC(=O)c2cc(-c3ccco3)on2)c1,inactive,
Cc1ccc(N(C(=O)c2snc(C(N)=O)c2N)C(C(=O)NCC2CCCO2)c2c[nH]c3ccccc23)cc1 (configuration not stated),inactive,
O=C(CCNC(=O)c1ccc([N+](=O)[O-])cc1)NC1CCCCC1,,-10.3% [at 102 µM]
Cc1cc(-c2ccc(C)c(S(=O)(=O)NCCCN(Cc3ccccc3)C(C)C)c2)on1,,13.8% [at 102 µM]
O=C(NCC1CCCO1)c1ccc(S(=O)(=O)Nc2ccc(F)cc2)cc1 (configuration not stated),inactive,
COc1ccc(-c2onc(C)c2C)cc1S(=O)(=O)NCc1cccs1,inactive,
COc1ccc(CC(=O)N/N=C(\C)c2ccccn2)cc1,inactive,
COc1cc(OC)c(NC(=O)c2nc(-c3ccncc3)no2)cc1Cl,inactive,
COc1ccccc1NC(=O)CSc1nc2sc3c(c2c(=O)n1-c1ccccc1)CCN(C)C3,39.8 µM (active),
Cc1cccc(N(Cc2ccccc2)C(=O)c2cc(S(=O)(=O)N3CCOCC3)ccc2F)c1,inactive,
COc1ccc(NS(=O)(=O)c2ccc(C)c(C(=O)NCC(c3cccs3)N3CCOCC3)c2)cc1 (configuration not stated),inactive,
C=CCOc1ccc(/C=N/NC(=O)C(C)Sc2ccccn2)cc1OCC (configuration not stated),inactive,
CC(C)N(C(=O)Cn1c(SCC(=O)N2CCN(c3ccccc3)CC2)nc2ccccc21)C(C)C,inactive,
CCOc1ccc(/C=C(\C#N)c2nc3ccccc3c(=O)[nH]2)cc1OC,inactive,
COC(=O)c1oc2ccc(Br)cc2c1NC(C)=O,inactive,
CC(=O)Nc1ccc(S(=O)(=O)N2CCN(c3ccccc3)CC2)cc1,inactive,
Cc1nn(C(C)C(=O)Nc2ccc(C(C)C)cc2)c(=O)c2c1sc1ccccc12 (configuration not stated),inactive,
CCn1c(C)c(C)c2cc(C(=O)N3CCN(c4cccc(C)c4C)CC3)ccc21,39.8 µM (active),
COc1ccc(CN2CCN(C(=O)c3cc(C4CC4)nn3-c3ccccc3)CC2)cc1F,inactive,
Cc1cc(C)n2nc(C(=O)N3CCN(Cc4ccc5c(c4)OCO5)CC3)nc2n1,inactive,

Structure (SMILES),Potency,"activity, negative = inhibition"
Cc1ccc2cccc(NC(=O)c3ccc(OC(C)C)cc3)c2n1,inactive,
CN1CCN(c2ccc(S(=O)(=O)N3CCCCC3)cc2NC(=O)Cc2ccccc2F)CC1,inactive,
N#CC1=C(N)N(c2ccc(F)cc2)C(=O)C1,39.8 µM (active),
Cc1ccccc1C(=O)Nc1cc(C)c(O)c(-c2nc3ccccc3o2)c1,inactive,
C/C(=N\Nc1cccc(C(=O)O)c1)c1ccc2c(c1)Nc1ccccc1S2,3.16 µM (active),
O=C(CCN1CCN(C/C=C/c2ccccc2)CC1)Nc1cccc(F)c1,,-7.7% [at 102 µM]
Cc1ccc(C(=O)NCCNC(=O)c2ccccc2)cc1,inactive,
COCC(=O)N1CCCC(C(=O)c2ccc(C(F)(F)F)cc2)C1 (configuration not stated),inactive,
COc1ccc(S(=O)(=O)N(C)CC(=O)N2CCCC2)cc1,,-6.5% [at 102 µM]
O=c1oc(/C=C/c2ccccc2)nc2ccccc12,inactive,
N#Cc1ccc(C2N=C(c3ccccc3)NO2)cc1 (configuration not stated),,13.3% [at 102 µM]
N#CCC(=O)Nc1ccc(C(=O)OCC(=O)Nc2sc3c(c2C#N)CCCC3)cc1,50.1 µM (active),
COc1ccc(CCNc2nc(-c3ccc(Cl)cc3)cc(C(F)(F)F)n2)cc1OC,inactive,
NS(=O)(=O)c1ccc(Nc2nc(-c3ccccc3)cs2)cc1,44.7 µM (active),
Cc1ccc(Cl)cc1N1CCN(S(=O)(=O)c2cc3[nH]c(=O)c(=O)[nH]c3cc2C)CC1,inactive,
O=C1c2ccccc2C(=O)N1CCC(c1ccccc1)c1ccco1 (configuration not stated),inactive,
COc1ccc(CCNC(=O)c2nn(C)c3c2CSc2ccccc2-3)cc1OC,inactive,
Nc1nnc(SCn2nnc3ccccc3c2=O)s1,28.2 µM (active),
O=C1CCC(C(=O)N2CCN(c3ccccc3Cl)CC2)CN1CC1CCCCC1 (configuration not stated),inactive,
CCN(Cc1ccccc1)Cc1c(O)ccc2c(=O)c(-c3ccc(Cl)cc3Cl)coc12,inactive,
CCC(=O)N1CCc2cc(S(=O)(=O)NC(Cc3ccccc3)C(=O)NCc3ccccc3)ccc21 (configuration not stated),inactive,
Cc1cccc(NC(=O)N2CCN(C)c3ncccc32)c1C,inactive,
COc1ccc(N2CC(C(=O)NCCS(=O)(=O)N3CCN(c4ccccc4)CC3)CC2=O)cc1 (configuration not stated),inactive,
CCNC(=S)N1CCN(C(=O)c2ccco2)CC1,inactive,
Cc1nc2c(-c3ccccc3)c(C)nn2c(C)c1CCC(=O)NCCc1ccccc1,inactive,

Structure (SMILES),Potency,"activity, negative = inhibition"
COc1ccc(CNC(=O)COc2ccccc2C(=O)c2cnn(-c3ccccc3)c2)cc1OC,,13.3% [at 12.7 µM]
Cc1ccccc1NC(=O)Cn1c(=O)n(CCc2ccccc2)c(=O)c2ccccc21,inactive,
COc1cccc(-n2c(SCC(=O)c3c[nH]c4ccccc34)nc3ccccc3c2=O)c1,inactive,
Cc1cc(N2C(=O)C(O)=C(C(=O)c3ccc(C)o3)C2c2ccc(OCc3ccccc3)cc2)no1 (configuration not stated),31.6 µM (active),
Cc1nn(-c2ccc(N3CCCCC3)nn2)c(C)c1CCC(=O)NCc1ccccc1F,inactive,
CC(OC(=O)CNC(=O)c1ccco1)C(=O)Nc1ccc(Cl)cn1 (configuration not stated),inactive,
COC(=O)c1sc(NC(=O)COC(=O)C2CCC2)c(C(=O)OC)c1C,inactive,
COc1cc(C(=O)Nc2ccc(-n3c(C)nc4ccccc4c3=O)cc2)cc(OC)c1OC,inactive,
C=CCN1C(=O)C(Cc2cccc(Cl)c2)S/C1=N/N=C/c1ccco1 (configuration not stated),10 µM (active),
COc1ccc(-c2nnc(SCC(=O)NC3CCCCC3)o2)cc1OC,,5.72% [at 102 µM]
O=C(NCCCNCc1ccccc1)c1ccc(/C=N/O)nc1,14.1 µM (active),
CCN(CC)S(=O)(=O)c1ccc(NC(=O)c2cnc(C)cn2)cc1,,0.345% [at 0.501 µM]
CC(=O)Nc1cccc(NC(=O)CSc2cn(CC(=O)N3CCCC3)c3ccccc23)c1,inactive,
COc1ccc(C(=O)CC(=O)C(=O)Nc2cc([N+](=O)[O-])ccc2OC)cc1,inactive,
O=C(NCc1cccs1)c1ccc2c(c1)ncn2C1CCCC1,50.1 µM (active),
Cc1ccc(-n2ncc3c2CC(C)(C)CC3NC(=O)CCc2cnn(C)c2)cc1 (configuration not stated),inactive,
COc1ccccc1OCCNCC(O)COc1cccc2[nH]c3ccccc3c12 (configuration not stated),inactive,
COc1ccc(C2(C)NC(=O)N(CC(=O)c3ccc4c(c3)OCO4)C2=O)cc1 (configuration not stated),inactive,
Cc1cccc(NC(=S)NCCc2ccc(F)cc2)c1C,inactive,
CCN1C(=O)/C(=c2\s/c(=C3\Sc4ccccc4N3C)c(=O)n2C)N(C)C1=S,inactive,
O=C(NCC12CC3CC(CC(C3)C1)C2)c1cc2nc(-c3ccccc3)cc(C(F)(F)F)n2n1,inactive,
CCNC(=O)CC1C(=O)N(c2ccc(F)cc2)C(=O)N1Cc1ccc(C)cc1 (configuration not stated),inactive,

# Source: PubChem BioAssay AID504332 (National Center for Advancing Translational Sciences (NCATS), 2011)
